Screening data from PubChem BioAssay.
Only a selection was taken, and hits are over-represented in it overall.
VDR inh: inhibitors of human vitamin D receptor; P11473; VDR-SRC2-3 peptide fluorescence polarization, 2 h; Potency, µM, hits mostly inhibitors; 400,000 tested, 0.93% active
Target sequence (P11473 whole entry, looked up): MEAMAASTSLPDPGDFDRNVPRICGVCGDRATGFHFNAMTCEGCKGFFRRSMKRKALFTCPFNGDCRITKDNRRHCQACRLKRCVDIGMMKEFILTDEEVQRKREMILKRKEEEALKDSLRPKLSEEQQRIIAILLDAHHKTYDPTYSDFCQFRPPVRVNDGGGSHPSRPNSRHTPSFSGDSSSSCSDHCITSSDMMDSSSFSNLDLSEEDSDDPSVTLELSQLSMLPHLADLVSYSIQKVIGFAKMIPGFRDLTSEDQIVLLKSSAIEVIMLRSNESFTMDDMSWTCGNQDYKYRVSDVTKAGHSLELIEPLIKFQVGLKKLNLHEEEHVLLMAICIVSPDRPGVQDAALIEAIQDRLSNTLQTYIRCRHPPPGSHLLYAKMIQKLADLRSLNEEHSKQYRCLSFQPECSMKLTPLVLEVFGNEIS
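FP read-out; VDR + SRC2-3 coactivator peptide; 23 nl compound by pintool; 2 h RT incubation; reagents held at 4 deg C, protected from light.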
G9a inh: G9a (human) methyltransferase inhibition; Q96KQ7; G9a H3K9 monomethylation, AlphaScreen, 2 h; Potency, µM (series often up to 102 µM), most hits filed as inhibitors; 350,000 tested, 8.8% active; AID 504332; further: nearly all actives have a fitted effect of over 75% in size
Target sequence (Q96KQ7 913-1193 limits assumed): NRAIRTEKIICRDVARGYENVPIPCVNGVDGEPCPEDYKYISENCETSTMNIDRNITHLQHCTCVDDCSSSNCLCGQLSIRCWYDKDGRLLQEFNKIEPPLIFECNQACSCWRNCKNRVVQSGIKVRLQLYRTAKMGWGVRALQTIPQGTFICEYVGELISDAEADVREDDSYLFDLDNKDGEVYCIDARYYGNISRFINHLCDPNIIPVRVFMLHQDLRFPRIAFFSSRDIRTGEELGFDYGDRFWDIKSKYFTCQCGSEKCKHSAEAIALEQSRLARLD
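Signal arises when biotinylated H3K9 peptide, once monomethylated, bridges streptavidin donor and antibody-captured acceptor beads. Enzyme at 20 nM was preincubated 15 min with test compounds; peptide 500 nM and SAM 20 uM then reacted for 2 h.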
12-LOX inh: blocks human arachidonate 12S-lipoxygenase; P18054; purified 12hLO, xylenol orange hydroperoxide absorbance; Potency, µM (doses to about 108 µM), most hits filed as inhibitors; 580,000 tested, 1.1% active
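Purified human 12hLO (150 nM final) in 25 mM Hepes, 0.01% Triton X-100, pH 7.0 was preincubated 15 min at room temperature with compound. Then 40 uM arachidonic acid was added, 30 min. Hydroperoxide was read by Fe-XO absorbance ratio 573/405 nm.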
GRP78 ERSR act: induces the endoplasmic reticulum stress response in human glioma cells | U87-MG GRP78 promoter luciferase reporter, 16 h | Potency, µM, most hits filed as activators | 420,000 tested, 0.02% active | AID 602332; further: series mostly up to about 76 µM; nearly all actives have a fitted effect of over 35% in size
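Stably transfected U87-MG human glioma cells carrying a GRP78-based luminescent sensor were seeded at 1000 cells/well, pin-dosed with compounds and incubated 16 h. Luciferase reagent was then added, and end-point luminescence was read after 10 min at room temperature.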
Sfp PPTase inh: inhibitors of Bacillus subtilis Sfp phosphopantetheinyl transferase; Biochemical Sfp PPTase activity, qHTS; Potency, µM, actives largely listed as inhibitors; 310,000 tested, 3.5% active; Q9F4F7;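 further: the enzyme is Sfp with the accession as filed and its product quenches rhodamine fluorescence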
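Compounds were incubated with enzyme (final 15 nM) for 15 min at room temperature before substrate addition started the reaction. Fluorescence at 525 nm excitation, 598 nm emission was recorded immediately and after 30 minutes.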
A number is an active result; n = inactive; u = inconclusive; x = no result given; [ ] = another dose, or the depositor's remark. The call rests on the fitted dose curve; in most records, active means well fitted curve in the direction sought with a large enough effect; inconclusive means small, poorly fitted or top-dose-only effect, or another doubt; inactive means no such curve, though single readings can be large; an effect the other way counts as inactive or inconclusive.

SMILES	VDR inh	G9a inh	12-LOX inh	GRP78 ERSR act	Sfp PPTase inh
CN(C)C1CCN(c2ccc(-c3nc(CCCc4ccccc4)no3)cn2)CC1	x	x	n	x	x
O=C(NCCc1ccc(Cl)cc1)c1cnc2n(c1=O)CCS2	n	44.7µM	n	n	n
Cc1cc(C(=O)Nc2ccccc2C(=O)O)ccc1NC(=O)COc1ccccc1Cl	n	22µM	n	n	n
COc1ccc(OCC(=O)Nc2ccccc2N2CCCCC2)cc1	n	x	n	n	u
CCOC(=O)C1CCN(C(=O)Cn2ncc3c4ccccc4n(Cc4ccc(F)cc4)c3c2=O)CC1	n	n	n	40µM	x
Cc1cccc(S(=O)(=O)N2CCN(C3CCN(Cc4ccccn4)C3=O)CC2)c1 (stereo not drawn)	x	x	n	x	x
CCCn1c(CCC(=O)O)nc2cc(S(=O)(=O)N(CC)CC)ccc21	n	n[12.7 µM]	n	n	n
Nc1c(C(=O)N2CCOCC2)sc2nc(N3CCOCC3)c3c(c12)CCCC3	71µM	10µM	40µM	n	10µM
COc1ccc(C2NN=C(c3ccc(C)cc3)S2)cc1OC (stereo not drawn)	n	13µM	n	n	u
COc1ccc(CNC(=O)[C@H](C)[C@@H]2C[C@@]2(C)[C@@H](NC(=O)OCc2ccccc2)c2ccccc2)cc1OC	n	50µM	n	n	n
CCc1ccc(NC(=O)c2ccccc2SCC(=O)NCc2ccco2)cc1	x	x	5.6µM	x	x
CN(C)c1ccc(CNC(=O)C2CCN(S(=O)(=O)c3ccc4c(c3)CCCC(=O)N4)CC2)cc1	n	45µM	n	n	n
COC(=O)c1cccc(COC(=O)c2ccc3c(c2)OCCCO3)c1	x	x	n	x	x
CCOc1ccc(C2/C(=C(/O)c3ccc4c(c3)CC(C)O4)C(=O)C(=O)N2CC2CCCO2)cc1 (stereo not drawn)	n	u	n	n	n
COc1cc(OC)c(-c2sc(Nc3ccccc3)n[n+]2-c2ccc(F)cc2)cc1OC	n	n	n	n	n
Cc1cc(N2CCN(c3ccc(F)cc3)CC2)nc2cc(O)ccc12	n	79µM	n	n	n
CCC(C)C(C(=O)NCc1ccc(C(=O)OC)cc1)c1ccccc1 (stereo not drawn)	x	x	n	x	x
S=C(NCc1ccc(Cl)cc1)Nc1ccc(Br)cn1	x	x	4.5µM	x	x
COc1ccc(-c2nn(-c3ccccc3)cc2/C=N/N=C(N)N)cc1OC	n	u	u	n	50µM
CC(C)N1CCC(NC(=O)c2cccc3ccccc23)CC1	x	x	n	x	x
Cc1ccc2oc(C(=O)N(Cc3ccncc3)CC3CCCO3)c(C)c2c1 (stereo not drawn)	n	u	n	n	n
CC(C)(C)n1[nH]c2c3c(ccc2c1=O)C(=O)c1ccccc1C3=O	n	u	n	n	n
CCN(CCNC(=O)C1CCC(=O)N1Cc1ccc(C)cc1)c1ccccc1 (stereo not drawn)	n	50µM	n	n	n
O=C(NCc1cccnc1-n1cccn1)c1ccc(-c2ccc(Cl)cc2)s1	x	x	n	x	x
CN(CC1CCOCC1)C(=O)CC1C(=O)NCCN1Cc1ccc(Cl)c(F)c1 (stereo not drawn)	n	50.1µM	u	n	n
SMILES	VDR inh	G9a inh	12-LOX inh	GRP78 ERSR act	Sfp PPTase inh
CCOC(=O)c1c(NC(=S)Nc2ccc(C)cc2)sc2c1CCC2	n	n	u	n	u
Cc1ccc(/C=c2/sc3n(c2=O)CCCN=3)o1	n	8.9µM	n	n	20µM
Cn1c(N)c(C(=O)COC(=O)Cc2ccsc2)c(=O)n(C)c1=O	n	44.7µM	n	n	n
Cc1cc(N=Nc2ccc(Cl)cc2)cc(CN2CCOCC2)c1O	n	7.9µM	u	n	n
CC1CCCN(S(=O)(=O)c2ccc(NC(=O)CN3CCCCC3)cc2)C1 (stereo not drawn)	n	44.7µM	n	n	n
CCOC(=O)C1=C(C)NC(=O)C1CC(=O)Nc1ccccc1 (stereo not drawn)	x	3.55µM	x	x	79.4µM
COC(=O)c1cccc(S(=O)(=O)Oc2ccc3c(C)cc(=O)oc3c2C(C)=O)c1	x	x	n	x	x
O=C1C(Cl)=C(NCC2CCCO2)C(=O)N1C1CCCCC1 (stereo not drawn)	n	n[0.0925 µM]	u	n	39.8µM
CCCCC[C@@H](/C=C/C1C(=O)C=C[C@H]1C/C=C\CCCC(=O)OC)OC(C)=O (stereo partly drawn)	10µM	x	n	n	x
CC(=O)Oc1ccc2c(=O)c(Oc3ccc(F)cc3)c(C(F)(F)F)oc2c1	x	x	n	x	x
Fc1ccccc1CN1CCN(c2ncccn2)CC1	n	22µM	0.56µM	n	n
C=CSc1sc(Cl)c(N(CC)CC)c1[N+](=O)[O-]	n	22.4µM	u	n	12.6µM
CCCn1cnc2c(=S)nc(N)[nH]c21	n	x	u	n	40µM
O=C(CSc1ncnc2scc(-c3ccccc3)c12)N1CCN(Cc2ccc3c(c2)OCO3)CC1	n	45µM	n	n	n
C=CC#CCCCc1ccc(OC(=O)c2ccc(C(=O)Oc3ccc(CCCC#CC=C)cc3C)cc2)c(C)c1	x	x	n	x	x
O=[N+]([O-])c1cc(S(=O)(=O)NC2=NCCCCC2)ccc1NCC1CCCCC1	n	45µM	n	n	n
CN=c1scc(-c2cccs2)n1/N=C/c1ccccc1O	n	n	n	n	n
FC(F)(F)c1nnc(-c2ccccc2)nc1Sc1ccccc1	n	n[0.0925 µM]	n	n	n
O=C(Nc1cccc(S(=O)(=O)NC2=NCCC2)c1)c1cc(Cl)ccc1[N+](=O)[O-]	n	50.1µM	x	n	x
CCCCCNC(=O)CCn1c(=O)[nH]c2ccccc2c1=O	n	n	u	n	x
CCCCCOc1ccc(/C=C/C(=O)/C=C/c2ccc(OCCCCC)cc2)cc1	x	x	n	x	x
COc1ccc(CCC(=O)N2CCC3(CC2)NC(=O)N(c2cccc(F)c2)N3)cc1	x	x	5µM	x	x
CN1CC2(CCN(C(=O)c3cccnc3)CC2)CC1C(=O)N1CCOCC1 (stereo not drawn)	x	x	n	x	x
CCCS(=O)(=O)N1CCC(C(=O)NCCCN(CC)c2cccc(C)c2)CC1	n	u	n	n	n
Cc1cccc(OCC(=O)NNC(=O)Cn2c(=O)cnc3ccccc32)c1	n	n[2.33 µM]	n	n	x
SMILES	VDR inh	G9a inh	12-LOX inh	GRP78 ERSR act	Sfp PPTase inh
CC(C)Oc1ccc(C(=O)NC2CCCCC2)cc1	n	n	n	n	n
COC(=O)Sc1nc(N2CCOCC2)c2c(c1C#N)CC(C)(C)OC2	n	7.94µM	n	n	u
CN1CCN(CCC(=O)N/N=C/c2ccccn2)CC1	n	1.3µM	n	n	n
Cc1cccc(OCc2nc(C#N)c(N3CC(C)CC(C)C3)o2)c1 (stereo not drawn)	n	39.8µM	n	n	u
COc1ccc(O[C@H]2C=C[C@@H](c3ccccc3)O[C@H]2CO/N=C(/C)CCC(=O)OC[C@@H]2O[C@H](c3ccccc3)C=C[C@@H]2Oc2ccc(OC)cc2)cc1	x	x	x	n	n
COc1ccc([C@@H]2[C@@H](C(N)=O)C2(C#N)C#N)cc1	x	x	n	x	x
Cc1nc2ccccn2c1C(=O)NNC(=S)Nc1ccc(Cl)cc1	n	1.3µM	n	n	n
CCc1ccccc1N1CC23C=CC(O2)C(C(=O)O)C3C1=O (stereo not drawn)	89µM	n	n	n	n
CCOC(=O)C(=O)NNc1ccc(C)cc1	n	u	n	n	n
CCNC(=S)NNc1nc(N2CCCCC2)nc(N2CCOCC2)n1	n	u	u	n	11.2µM
O=[N+]([O-])c1ccc(S(=O)(=O)Nc2cccc(-c3ccc(N4CCOCC4)nn3)c2)cc1	n	25µM	n	n	x
